MRP1 act: activators of MRP-1; 0.61% of 140,000 active; AID 799; H69AR cells + doxorubicin, viability rescue, CellTiter-Glo; viability increase, % at 10 µM;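 active means viability gain under doxorubicin at or above a set limit, the compound median plus 3 SD, cut at about 4.7% in these data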;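 further: MRP-1 overexpressing cells given doxorubicin 25 µM after compound pretreatment; 18-22 h compound pretreatment then 72 h with doxorubicin before readout; 0% = doxorubicin-only wells and 100% = vehicle-treated cells without doxorubicin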
MRP resist rev: compounds reversing MRP-mediated drug resistance | 0.04% of 85,000 active | H69AR cells + 2 uM doxorubicin, CellTiter-Glo, 72 h | AID 602 | differential viability (reversal), % at 10 µM;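 active means viability drop by adding the cancer drug above about 55%, with treated viability meeting a 40% cutoff, limit read from the data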;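 further: viability without doxorubicin minus viability with 2 µM doxorubicin for each compound; larger differential means the compound sensitizes cells more to doxorubicin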
hDAT+cocaine: modulates human dopamine transporter uptake under cocaine. Q01959. LLC-PK1 hDAT cells, [14C]-dopamine uptake with cocaine IC80; actives deviate in either direction. B-score at 10 µM. 1.3% of 110,000 active. AID 449768;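 active means Z score or B-score, a plate-position-corrected score, falls beyond the plate's 99.7% confidence bounds, in either direction; inactive means both scores lie inside the 99.7% bounds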;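 further: scored against the spread of the other compound wells on the same plate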
Target sequence (Q01959 whole entry, looked up): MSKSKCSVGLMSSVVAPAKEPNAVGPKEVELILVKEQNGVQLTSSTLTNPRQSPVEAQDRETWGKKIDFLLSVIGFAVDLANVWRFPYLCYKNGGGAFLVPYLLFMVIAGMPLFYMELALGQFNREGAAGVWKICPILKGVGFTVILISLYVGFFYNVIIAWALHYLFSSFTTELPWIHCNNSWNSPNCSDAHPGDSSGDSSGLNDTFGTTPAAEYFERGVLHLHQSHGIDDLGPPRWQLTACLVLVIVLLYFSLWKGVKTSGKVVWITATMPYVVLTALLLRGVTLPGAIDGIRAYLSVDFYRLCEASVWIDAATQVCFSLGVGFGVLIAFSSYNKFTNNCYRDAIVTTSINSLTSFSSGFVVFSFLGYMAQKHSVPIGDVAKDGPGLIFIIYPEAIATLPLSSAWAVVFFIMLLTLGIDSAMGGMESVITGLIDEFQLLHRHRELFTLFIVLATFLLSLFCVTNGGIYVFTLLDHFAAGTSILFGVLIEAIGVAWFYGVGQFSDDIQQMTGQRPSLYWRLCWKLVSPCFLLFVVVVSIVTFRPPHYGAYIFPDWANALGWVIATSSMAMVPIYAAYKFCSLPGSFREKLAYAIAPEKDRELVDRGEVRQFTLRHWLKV
Numbers without * were called inactive; / = no result shown. Only some compounds are listed: those with a hit (about 1.5% of all), similar ones and a draw of the others.

SMILES	MRP1 act	MRP resist rev	hDAT+cocaine
CCCCn1nnnc1SCC(=O)NCc1ccco1	-3	8	0.22
Brc1ccc(CSc2ncn[nH]2)cc1	4.9*	-3	-0.84
O=C(CSC1=N/C(=C/c2ccc(Cl)c(Cl)c2)C(=O)N1c1ccccc1F)NC1CC1	-5	/	/
O=C(NNC(=O)c1ccc(SCC2CCCO2)c([N+](=O)[O-])c1)c1ccc(Cl)c([N+](=O)[O-])c1 (centres undefined)	0	-26	-0.091
CC(=O)SCC(Cc1ccccc1)C(=O)NCC(=O)OCc1ccccc1 (centres undefined)	/	/	-1.3
C#CCOCCOCCOCCNc1nc(N2CCN(C(=O)C([C@@H](C)CC)n3cc(C(N)COC(=O)C(F)(F)F)nn3)CC2)nc(N2CCN(C(=O)[C@H](CCCCN)n3cc(C(N)[C@H](C)CC)nn3)CC2)n1 (some centres undefined)	/	/	-0.69
COc1ccc(NC(=O)c2ccc(NC(=O)COC(=O)CC(NC(=O)c3ccccc3Cl)c3ccccc3)cc2)cc1 (centres undefined)	-1	/	/
Cc1cc(C)c(NC(=O)c2sc3nc4c(cc3c2N)C(=O)CC(C)(C)C4)c(C)c1	5.4*	/	/
O=C(O)[C@H](CO)Nc1ncnc2sc3c(c12)CCC3	-2	-3	/
Cn1nc(C(F)(F)F)c(C(=O)Nc2ccc(C(F)(F)F)cc2)c1Cl	6.2*	/	-0.24
CC(C)(C)C(=O)Nc1cccc(-c2nnc(-c3cccc(NC(=O)C(C)(C)C)c3)o2)c1	-2	10	0.56
COc1ccc(C2CC(c3ccc(Br)cc3)Nc3nc(N)nn32)cc1 (centres undefined)	1	12	-0.17
CCOC(=O)c1oc2ccccc2c1NC(=O)c1ccc(Cl)s1	0	-1	-2.4*
Cc1nc(C)c(C(=O)NNS(=O)(=O)c2ccccc2)s1	5.2*	/	/
Cc1nn(Cc2ccc(Cl)cc2Cl)c(C)c1NC(=O)c1ccc(COc2cc(Cl)ccc2Cl)o1	5.6*	/	0.95
CCn1nnnc1SCC(=O)NCc1ccco1	-1	3	-8.8*
Cc1c(N/C(=N/S(=O)(=O)c2ccc(Cl)cc2)c2ccccc2)c(=O)n(-c2ccccc2)n1C	0	/	/
CC(NC(=O)COc1cc(=O)n(C)c2ccccc12)c1ccc2c(c1)OCCO2 (centres undefined)	-4	-5	1.7*
C=C1CCN([C@@H](CC(C)C)C(=O)NCc2cc(OC)c(OC)c(OC)c2)S(=O)(=O)c2ccccc21	/	/	1.2
CCSc1ncnc2c1sc1nc3c(cc12)COC(C)(C)C3	-2	/	/
CCC(=O)Nc1cc(C(=O)OC(C(=O)c2ccc(C)c(C)c2)c2ccccc2)ccc1C (centres undefined)	-1	/	1.2
O=C(CN1CCCC1)N1CCCc2c1c(=O)oc1ccc(OCc3ccccc3)cc21	-5	/	2.2*
Cc1cc(Cl)c(OCCCCNC(C)(C)C)c(Br)c1	-3	/	/
O=C1CC(c2ccco2)CC(O)=C1C=Nc1cc(Cl)ccc1Cl (centres undefined)	-1	/	/
CCCc1nc2ccccc2c(=O)n1/N=C/c1ccc(O)cc1O	0	-17	-8.8*
SMILES	MRP1 act	MRP resist rev	hDAT+cocaine
CCC1=C(OC(=O)N(CC)CC)N2C(=O)OC(=NCc3ccccc3)[C@]2(C)[C@H]2C1=CC[C@H]1C(=O)N(c3ccccc3)C(=O)[C@H]12	/	/	1.8*
CCC(=O)Nc1ccc(C(=O)N/N=C/c2cccnc2)cc1	-1	/	-0.89
COc1ccc(C2CC(c3ccc(Cl)cc3)n3nc(N)nc3N2)cc1 (centres undefined)	30*	24	-0.0071
CC1(C)NC(C)(C)c2nonc2/C1=N\O	0	10	2.8*
COC(=O)C1=C(C)N(CCc2cc(OC)c(OC)c(OC)c2)C(=O)N[C@H]1c1ccccc1	/	/	0.67
Cc1ccccc1N1C(S)=C(C#N)C(=O)NC12CCCCC2	-3	/	/
O=C(O)C(Cc1ccccc1)N1C(=O)/C(=C/c2cccc3ccccc23)SC1=S (centres undefined)	-1	/	-2.7*
CCCCCCC(=O)Nc1ccc(C(=O)N/N=C/c2cccnc2)cc1	9.9*	/	1.2
COc1cccc(C(=O)N(Cc2cc3cc(C)ccc3[nH]c2=O)CC2CCCO2)c1 (centres undefined)	-1	12	3*
Cn1c2c(c(=O)n(C)c1=O)C(C(F)(F)F)(C(F)(F)F)N=C(c1ccc(Cl)cc1)N2	-7	/	-3.1*
COc1ccc(Nc2ncnc3c2cnn3Cc2ccccc2)cc1	/	0	3.2*
CCOc1cccc(C(=O)NC(=S)Nc2ccc(N3CCCC3)cc2)c1	-1	/	0.76*
Cc1ccc(OCc2nc(-c3ccc(Cl)cc3)n[nH]2)cc1	5.4*	8	1
Cc1ccc(-c2nnn(CC(=O)N(c3ccccc3)C(C(=O)NCC3CCCO3)c3ccc(Cl)cc3)n2)cc1 (centres undefined)	1	/	0.86
O=C1c2ccccc2C(=O)N1CCCCN(C(=O)c1cc2ccccc2oc1=O)c1ccc(F)cc1F	-2	/	/
O=S(=O)(c1ccccc1)c1nc(-c2ccccc2Cl)oc1NCCN1CCOCC1	0	3	-0.028
CCN1C(=O)[C@H]2[C@H]3[C@H](O)[C@H](O)C/C(=N\OC[C@@H](C)[C@H](OCc4ccccc4)C(C)C)[C@@H]3CC[C@H]2C1=O	-3	/	/
CCOC(=O)C1CCCN(C(=O)CSc2nccn2C)C1 (centres undefined)	-2	-14	-3*
CN1CCN(C(=O)c2ccc(Cl)c(S(=O)(=O)N3CCCCC3)c2)CC1	-2	7	-0.041
Cc1ccc(OCCNc2cc(N3CCN(CCO)CC3)ccc2[N+](=O)[O-])cc1C	-4	/	/
C[N+]1=C(/C=C/Nc2ccccc2Cl)C(C)(C)c2ccccc21	0	/	/
COc1ccc(C(=O)NC(=S)Nc2nc(C)c(C(=O)N(C)C)s2)cc1	0	/	-0.91
CCc1ccc(-c2ccc(C(=O)C(F)(F)F)[nH]2)cc1	3	/	-1.1
C=CCO/N=C(/C)c1c(O)c(CC)c(-c2ccccc2)n(-c2ccccc2)c1=O	0	2	2.9*
CC(C)c1ccc(NC(=O)COC(=O)CSc2nnc(N)s2)cc1	-2	/	/
SMILES	MRP1 act	MRP resist rev	hDAT+cocaine
Cc1nc(SCC(=O)Nc2ccc(Cl)cc2[N+](=O)[O-])nc(C)c1C	0	/	/
COc1ccc(S(=O)(=O)N2CCCC(C(=O)Nc3cccc(C(C)=O)c3)C2)cc1 (centres undefined)	-3	-25	1.9*
COC(=O)c1[nH]c2ccc(C)cc2c1NC(=O)NC1CCCCC1	-2	-4	0.19
CC(C)(C)Cc1cc(N)on1	-1	/	/
CC(C)CN(CC(C)C)C(=S)NC1CCCCC1	-1	/	/
C#CCNC(=O)C1=C[C@@H](c2ccc3c(c2)OCO3)C[C@@H](OCCCCO)O1	/	/	-0.72
C=CCNC(=O)NC(=O)COC(=O)/C(C#N)=C/c1cc(C)n(CCC(C)C)c1C	0	2	0.93
O=C1N=C(O)CN1/N=C/c1ccc(-c2ccc([N+](=O)[O-])cc2)o1	/	/	0.76
COc1cccc(-c2nc(NC(C)C)c3ccccc3n2)c1O	-2	6	2.3
Cc1ccc(/C=N/NC(=S)N2CCOCC2)cc1	4	/	/
NC1=NC(=O)/C(=C/c2cccs2)S1	-3	/	0.56
COC(=O)c1ccc(-c2ncc(-c3cccc4ccccc34)o2)cc1	-1	-33	3*
Cc1cccc(NC(=O)CCC(=O)N/N=C/c2ccncc2)c1	0	/	/
CCOc1ccc(CC(=O)N2N=C(C)CC2(O)C(F)(F)F)cc1 (centres undefined)	-2	/	/
COc1ccc(-c2nnc3n(CCc4ccccc4)c(=O)c4ccccc4n23)cc1OC	0	/	/
Cc1ccc(S(=O)(=O)/N=C(/Nc2c(C)n(C)n(-c3ccccc3)c2=O)c2ccc(Cl)cc2)cc1	-3	/	5.6*
O=S(=O)(c1ccc(Cl)cc1)N1CCN=C1SCc1ccc(Cl)c(Cl)c1	-2	/	/

Screens: PubChem BioAssay, several laboratories
